From PubChem BioAssay AID686978 (National Center for Advancing Translational Sciences (NCATS), 2013)
The campaign covered roughly 420,000 compounds. About 64,000 (15%) were called active. About 27% were inconclusive and are not listed. Not all results are given here. Unmarked numbers belong to inactive results. The call rests on the fitted dose curve; in most records, active means well fitted inhibition curve with a large enough effect; inconclusive means small, poorly fitted or top-dose-only effect; inactive means flat fitted curve, though single readings scatter.
On the % scale 0 is the no-effect control and ±100 the full control effect; potency means the concentration at half of the fitted maximal effect.

Assay: qHTS for Inhibitors of human tyrosyl-DNA phosphodiesterase 1 (TDP1): qHTS in cells in absence of CPT; further: nearly all actives have a fitted effect of over 55% in size
Settings: DT40 Tdp1-/- hTDP1 cells, no CPT, ATP luminescence, 48 h; activity change, negative = growth inhibition: at 46.2 µM (top of the series)
In short: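 Chicken DT40 Tdp1-/- cells complemented with human TDP1, screened without camptothecin (DMSO vehicle only), 400 cells/well. Compounds pin-transferred, cells incubated at 37 °C for at least 48 hr. Growth read as ATP-dependent luminescence (CellTiter-Glo, 30 min at RT).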
For `N#C/C(=C1/CCCN1)c1ccccn1`, the “activity change, negative = growth inhibition” value was 4.88%.
In the case of `COc1ccc(NC(=O)N(C)C[C@H]2Oc3ccc(NC(=O)C4CC4)cc3C(=O)N([C@H](C)CO)C[C@@H]2C)cc1`, the “activity change, negative = growth inhibition” value is reported as 6.81%.
In the case of `Cc1cc(C)c(C)c(S(=O)(=O)Nc2cccnc2)c1C`, the “activity change, negative = growth inhibition” value is reported as -12.7%.
For `CCN1CCN(C(=O)N(Cc2ccc(Cl)cc2)S(=O)(=O)c2ccc(C)cc2)CC1`, the “activity change, negative = growth inhibition” value was -1.21%.
With `O=C(NCCc1cccc(F)c1)C1CCCN(c2nc3ccccc3s2)C1` (centres undefined) the Potency was 23.1 µM (active).
For `COC(=O)c1ccc(CN2CCC(CO)(Cc3ccc(OC)cc3)CC2)cc1`, the “activity change, negative = growth inhibition” value was -22.6%.
With `COC(=O)C1=C(c2ccccc2)c2ccccc2S(=O)(=O)N1CC(=O)Nc1ccccc1C(F)(F)F` the “activity change, negative = growth inhibition” value was -26.4%.
In the case of `CCOC(=O)C=Cc1ccc(C(=O)OCC)[nH]1`, the Potency is reported as 8.2 µM (active).
In the case of `CCCc1cc(=O)[nH]c2nnc(SCC(=O)Nc3nnc(SCC)s3)n12`, the “activity change, negative = growth inhibition” value is reported as -29.2%.
For `S=C(NCC1CCCO1)N1CCN(c2ccc(Cl)c(Cl)c2)CC1` (centres undefined), the Potency was 20.6 µM (active).
In the case of `C=CCn1c(C)cc(C2=NNC(=NCC)SC2)c1C`, the Potency is reported as 20.6 µM (active).
For `CC(C)c1ccc(NC(=O)COC(=O)c2ccc(CN3CCCC3=O)cc2)cc1`, the “activity change, negative = growth inhibition” value was 13.6%.
With `CCCC(C)n1[nH]c(=O)c2c(C)cc(C)nc21` (centres undefined) the “activity change, negative = growth inhibition” value was -19.9%.
In the case of `Cc1ccc(S(=O)(=O)NCCC(=O)NCc2ccc(Cl)cc2)cc1C`, the “activity change, negative = growth inhibition” value is reported as -9.55%.
For `Cc1ccc(S(=O)(=O)N(C)c2ccc(OCC(=O)OCC(=O)N(CC#N)c3ccccc3)cc2)cc1`, the “activity change, negative = growth inhibition” value was -5.05%.
For `CC/C(=C(/c1ccccc1)c1ccc(OCC[N+](C)(C)C)cc1)c1ccccc1`, the Potency was 23.1 µM (active).
For `Cc1ccc2nc(Nc3ccccc3)cc(C)c2c1`, the Potency was 10.3 µM (active).
In the case of `c1ccc(CSCCc2ccncc2)cc1`, the “activity change, negative = growth inhibition” value is reported as -29.7%.
With `COc1cccc(NC(=O)N2CCCC2C(=O)NC2CCCCC2)c1` (centres undefined) the “activity change, negative = growth inhibition” value was -3.39%.
With `O=C(NNC1=C(C(=O)C(F)(F)F)CCC1)c1ccncc1` the Potency was 1.64 µM (active).
For `COc1ccc2cc(C(=O)O)n(CC(=O)c3ccccc3)c2c1`, the “activity change, negative = growth inhibition” value was 12.2%.
With `NC(=O)COC(=O)c1sc2cc(F)ccc2c1Cl` the “activity change, negative = growth inhibition” value was 14.2%.
For `O=C(CCN1CCCCC1)Nc1ccc(F)c(F)c1`, the “activity change, negative = growth inhibition” value was -19.5%.
With `COc1ccc(-n2nnnc2CNC(=O)c2ccc3ccccc3c2)cc1` the “activity change, negative = growth inhibition” value was -26.4%.
In the case of `COc1ccccc1CCNS(=O)(=O)c1cc2c3c(c1)C(C)C(=O)N3CCC2` (centres undefined), the Potency is reported as 2.91 µM (active).
For `O=C(CSc1nnnn1C1CCCC1)Nc1ccc2c(c1)OCCO2`, the “activity change, negative = growth inhibition” value was 0.417%.
With `N#Cc1cccc(-c2nc3cnc(N4CCNCC4)nc3n(C3CC3)c2=O)c1` the Potency was 3.66 µM (active).
With `CN(CC(=O)NC(=O)Nc1ccccc1F)Cc1ccccc1` the “activity change, negative = growth inhibition” value was -25.6%.
With `O=C(COC(=O)c1cccs1)NCc1cccs1` the “activity change, negative = growth inhibition” value was -4.99%.
With `Cc1ccc(Cn2nnc3c(=O)n(CC(=O)N4CCCCC4)cnc32)cc1` the “activity change, negative = growth inhibition” value was -21.5%.
With `Cc1ccc(-c2cc(C(=O)NN)n[nH]2)o1` the “activity change, negative = growth inhibition” value was -13%.
With `O=C(NCc1cccnc1)c1cn(-c2ccccc2)nc1-c1cccs1` the “activity change, negative = growth inhibition” value was -1.88%.
For `COc1ccccc1CN1CC(C(=O)NCCc2cn[nH]c2)CCC1=O` (centres undefined), the “activity change, negative = growth inhibition” value was -17.8%.
In the case of `COc1ccc(S(=O)(=O)N2CCC(C(=O)N3CCc4ccccc4C3)CC2)cc1OC`, the Potency is reported as 29.1 µM (active).
With `O=C(c1cccc(S(=O)(=O)N2CCCC2)c1)N(Cc1ccco1)C1CCS(=O)(=O)C1` (centres undefined) the “activity change, negative = growth inhibition” value was -10.1%.
For `Cc1sc2nc(CSCC(=O)Nc3c(Cl)cccc3Cl)[nH]c(=O)c2c1C`, the Potency was 9.2 µM (active).
With `CCOC(=O)N1CCN(C(=O)CSc2nc(C)nc3c2c(=O)n(C)c(=O)n3C)CC1` the “activity change, negative = growth inhibition” value was -1.53%.
With `Cc1onc(-c2ccccc2Cl)c1C(=O)OCc1nnc(-c2ccccc2)o1` the Potency was 23.1 µM (active).
With `CC(C)NC(=O)COCc1cc(-c2ccc3c(c2)OCO3)on1` the “activity change, negative = growth inhibition” value was -26.5%.
For `COCCCN1C(=O)C(=O)/C(=C(/O)c2ccc(S(=O)(=O)N3CCOCC3)cc2)C1c1ccc(F)cc1` (centres undefined), the “activity change, negative = growth inhibition” value was 17.4%.
For `COc1ccc(S(=O)(=O)N2CCN(CC(=O)N3CCNC3=O)CC2)cc1OC`, the “activity change, negative = growth inhibition” value was -5.83%.
With `O=C1CC(c2c(F)cccc2Cl)C(n2cncn2)C(O)=C1C1NCCc2ccccc21` (centres undefined) the “activity change, negative = growth inhibition” value was -4.41%.
For `O=C1C(=O)N(CCN2CCOCC2)C(c2cccc(Cl)c2)/C1=C(/O)c1ccc2c(c1)OCO2` (centres undefined), the “activity change, negative = growth inhibition” value was 12.4%.
In the case of `O=S(=O)(c1ccccc1)N1CN(Cc2ccc(F)cc2)c2nc3ccccc3nc21`, the “activity change, negative = growth inhibition” value is reported as -29.9%.
With `O=S(=O)(Nc1ccc(-c2ccc(N3CCOCC3)nn2)cc1)c1cc(Cl)ccc1Cl` the “activity change, negative = growth inhibition” value was -11.9%.
For `COc1cccc(Oc2ccc(N)cc2)c1`, the “activity change, negative = growth inhibition” value was 4.38%.
In the case of `CCOC(=O)N1CCN(Cc2nc3cc(NC(C)=O)ccc3n2C)CC1`, the “activity change, negative = growth inhibition” value is reported as 0.858%.
For `COc1ccc(S(=O)(=O)N2CCN(c3ccc(F)cc3)CC2)cc1-c1noc(C)n1`, the “activity change, negative = growth inhibition” value was -14.4%.
For `Cc1ccc(C(=O)Nc2nc(-c3ccccc3)ns2)cc1`, the “activity change, negative = growth inhibition” value was -25.5%.
In the case of `Cc1ccc(C)c(Cn2c(=O)n(CCC(=O)NCc3ccc4c(c3)OCO4)c(=O)c3sccc32)c1`, the “activity change, negative = growth inhibition” value is reported as -26%.
With `Cc1ccc(-c2nc(C#N)c(NCCCn3ccnc3)o2)cc1` the “activity change, negative = growth inhibition” value was -27.6%.
In the case of `Fc1ccc(Nc2nnns2)cc1`, the “activity change, negative = growth inhibition” value is reported as -24.1%.
For `CCCC(=O)Nc1cc2nn(-c3ccccc3)nc2cc1C`, the “activity change, negative = growth inhibition” value was -21%.
For `CCCCCc1ccc(-c2ccc(C(=O)O)cc2)nc1`, the “activity change, negative = growth inhibition” value was -3.48%.
With `COC(=O)c1cc(OCC(=O)NC2CCCc3ccccc32)cc(C(=O)OC)c1` (centres undefined) the “activity change, negative = growth inhibition” value was -6.64%.
In the case of `COC(=O)Cc1nc2c(N)nc(N)nc2[nH]c1=O`, the “activity change, negative = growth inhibition” value is reported as -24.5%.
With `CC(C)Oc1ccc(Cc2n[nH]c(=S)n2Cc2ccccc2)cc1Cl` the “activity change, negative = growth inhibition” value was -21.3%.
With `CCCSc1nsc(N)n1` the “activity change, negative = growth inhibition” value was -9.3%.
With `C/C(=N\NC(N)=S)c1ccncc1` the “activity change, negative = growth inhibition” value was 10.4%.
In the case of `CCN1CCN(C(=O)Cn2nc(C)n3c(cc4c(OC)cccc43)c2=O)CC1`, the “activity change, negative = growth inhibition” value is reported as -9.41%.
With `C=CCn1c(N)c(S(=O)(=O)c2cccs2)c2nc3ccccc3nc21` the “activity change, negative = growth inhibition” value was -19.6%.
In the case of `O=S(=O)(c1ccc(Br)cc1)n1ccc2ccccc21`, the Potency is reported as 18.4 µM (active).
For `Nc1nnc2c(C(F)(F)F)nc3ccccc3n12`, the “activity change, negative = growth inhibition” value was -21.9%.
For `O=c1[nH]c(SCc2ccccc2)nnc1-c1ccccc1`, the “activity change, negative = growth inhibition” value was -13.7%.
